High-throughput results deposited in PubChem by several laboratories.
aSyn UTR inh: 5' untranslated region of α-synuclein, MLPCN primary screen; inhibition, % (tested at 7.5 µM); alpha-synuclein 5'UTR reporter, inhibitor activity; AID 1813; 0.82% of 300,000 active; in the data active means inhibition above about 60%;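 further: H4 neuroglioblastoma cells stably carrying SNCA 5'UTR luciferase fusion; 0% = DMSO wells and 100% = positive control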
BaF3 parental: counter-screen for JAK2V617F inhibitors: parental Ba/F3 viability inhibitors; inhibition, % at 5.6 µM; 1.1% of 220,000 active; CellTiter-Glo ATP luminescence;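 active means inhibition above a per-campaign cutoff, the mean inhibition of all tested compounds plus 3 SD, cut at about 27% in these data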;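 further: 0% = DMSO wells and 100% = JAK Inhibitor I control wells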
Ba/F3 V617F tox: reduce viability of Ba/F3 cells dependent on JAK2V617F. Ba/F3 EpoR-JAK2V617F viability, ATP luminescence. inhibition, % at 5.6 µM. 1.1% of 220,000 active. AID 1446;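 active means inhibition above the campaign mean plus 3 SD over all tested compounds, cut at about 24% in these data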;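 further: cytokine-independent growth of Ba/F3 cells driven by EpoR plus mutant JAK2; 0% = DMSO-treated cells and 100% = JAK inhibitor I control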
APP 5UTR inh: APP translation inhibition; AID 1285; inhibition, % at 2 µM; SH-SY5Y APP 5'UTR-luciferase reporter, luminescence; 0.82% of 190,000 active;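 active means inhibition above a set limit, derived from the sample mean plus 3 SD, cut at about 45% in these data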
KLF5 inhibitor: kruppel-like factor 5 inhibition; DLD-1 KLF5 promoter-luciferase reporter, luminescence; inhibition, % at 5 µM; 0.23% of 290,000 active; AID 1700;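 active means inhibition above a per-plate limit of that plate's mean compound inhibition plus 3 SD, cut at about 60% in these data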;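 further: 0% = DMSO wells and 100% = LY294002 at 200 µM; higher means less KLF5 promoter-driven luciferase light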
IEC-6 tox: kills IEC-6 intestinal cells in KLF5 counter-screen; IEC-6 cytotoxicity, luminescence viability; 0.78% of 290,000 active; inhibition, % at 5 µM; AID 1825; in the data active means inhibition above about 22%;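 further: 0% = plate median of test compound wells and 100% = cytotoxic reference compound wells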
* hit, by the source's call; · = no result given. Sampled rows, rich in hits. Any-hit rate of the full collection: about 2.2%.

SMILES	aSyn UTR inh	BaF3 parental	Ba/F3 V617F tox	APP 5UTR inh	KLF5 inhibitor	IEC-6 tox
CC(NC(=O)Cn1c(NCCO)nc2ccccc21)C1CC2CCC1C2 (stereo not drawn)	-5	5	6	-1	-10	3
O=C(O)c1ccccc1C(=O)Nc1ccc(Oc2cccc3ccccc23)cc1	94*	10	8	59*	28	12
Cc1ccccc1NC(=S)N(CCCN1CCCCC1)Cc1ccco1	13	5	0	5	13	-3
Cc1cs/c(=N/C(=S)Nc2ccccc2)n1C	-115	5	0	-133	-103	0
Cc1noc(C)c1C1(O)CCCCCCCCCCC1	1	55*	36*	-10	-11	1
O=C(Cn1ncc(Cl)c(Cl)c1=O)N1CCN(Cc2ccccc2)CC1	-71	-3	1	90*	-42	10
COc1cccc(C(=O)Nc2ccccc2)c1	-122	5	3	-45	-44	2
O=C(O)c1cc(OCc2ccccc2)cc(OCc2ccccc2)c1	1	·	·	·	-18	-2
O=C(NC(Cc1ccccc1)C(=O)O)/C(=C/c1ccc(Cl)cc1)NC(=O)c1ccccc1 (stereo not drawn)	-18	37*	1	-1	11	-5
COc1ccc(/C=C2\SC(=S)N(CCCC(=O)Nc3ccc(O)cc3)C2=O)cc1	78*	-1	-3	·	27	-1
CCOC(=O)C(NC(=O)N(C)C)(Nc1sc(C)c(CC)c1C#N)C(F)(F)F (stereo not drawn)	-16	6	1	4	0	-3
CC(/C=C/c1ccccc1F)=N\NC(=O)c1cccc(F)c1	-139	3	-3	-9	-45	-3
COc1cnc(-c2ccccn2)nc1NC(C)C	98*	5	-1	40	-25	11
CCN(CC)c1ccc(/C=C2\SC(=O)N(C(C)C)C2=O)o1	-103	44*	51*	·	-13	4
CC(=O)Nc1ccc(/C(C)=N/NC(=O)c2ccc(F)cc2)cc1	-40	6	0	2	-26	-1
COc1ccc(/C=C2/SC(=S)N(CCCC(=O)Nc3ccc(O)cc3)C2=O)cc1	68*	-2	0	·	17	0
CCOC(=O)c1c(N2C(=O)Nc3cc(Cl)c(Cl)cc3N2O)sc2c1CCCCC2	·	3	-3	-11	-21	-8
O=C(Nc1ccc([N+](=O)[O-])cc1)c1ccc(Cn2cc([N+](=O)[O-])cn2)cc1	79*	46*	46*	5	43	12
CCOc1ccc(CCN2C(=O)C(=O)N([C@H](CCCN(C)Cc3ccccc3)CNCc3ccccc3)C[C@@H]2C(C)C)cc1	-8	·	·	·	·	·
O=C(Cn1c2[n+](c3ccc(C(F)(F)F)cc31)CCCCC2)Nc1ccccc1	8	7	1	-2	0	2
COc1ccc(NC(=O)CCS(=O)(=O)c2ccccc2Cl)cc1S(=O)(=O)Nc1ccc(Cl)cc1	-20	69*	16	-4	-6	10
CCN(CC)c1ccc(NC2=C(Cl)C(=O)c3ccccc3C2=O)cc1	·	0	-2	96*	-63	9
CCOc1ccc(-c2cc(CCCC(=O)NCc3ccc(C)cc3)no2)cc1	81*	6	1	30	17	-1
Cc1ccccc1CN1CCN(Cc2ccc3cccc(F)c3n2)CC1CCO (stereo not drawn)	13	·	·	·	-6	6
Cc1ccc(N2CC(O)Cn3c2nc2c3c(=O)[nH]c(=O)n2C)cc1 (stereo not drawn)	16	·	·	·	-27	-2
SMILES	aSyn UTR inh	BaF3 parental	Ba/F3 V617F tox	APP 5UTR inh	KLF5 inhibitor	IEC-6 tox
Cc1ccc(C)c(NC(=S)N=Nc2c(O)n(C)c3ccc(S(=O)(=O)N4CCOCC4)cc23)c1	78*	4	-3	25	-17	-12
O=C(Nc1nccs1)C12CC3CC(C1)CC(C(=O)Nc1nccs1)(C3)C2	-49	24	50*	-29	23	-12
Cc1ccccc1NC(=O)c1ccc([N+](=O)[O-])o1	-48	-2	-3	-2	-53	20
COCCOC(=O)c1[nH]c2c(c1C)C(=O)CC(c1ccc(N(C)C)cc1)C2 (stereo not drawn)	-45	2	-4	-27	-61	0
O=C(N/N=C/C=C/c1ccccc1)c1n[nH]c2c1CCC2	70*	7	10	60*	-7	11
CC1CN(C(=O)N2CCCCC2)CCN1C(=O)N1CCCCC1 (stereo not drawn)	4	2	-1	-6	-18	-3
CC(=O)Nc1ccc(C2=NN(Cc3nnc(-c4ccccc4)o3)C(=O)SC2)cc1	13	6	-1	-7	-9	4
CN1CCN(C2Cc3cc(Cl)ccc3Sc3cc(F)ccc32)CC1 (stereo not drawn)	101*	·	·	·	·	·
Cc1ccnc(NS(=O)(=O)c2ccc(NS(C)(=O)=O)cc2)n1	-3	4	-2	·	0	2
c1ccc(CCNc2ncnc3ccccc23)cc1	-117	68*	65*	-89	-68	21
c1ccc2nc(-c3ccc(N4CCOCC4)cc3)ccc2c1	104*	5	-2	·	-48	-6
